# KB-V1 MDR tox – qHTS assay for MDR1-selective chemotherapeutics: Primary screen using the drug-selected MDR subline cells KB-V1. 3.4% of 400,000 active. Potency, µM (top dose mostly 46.1 µM), hits mostly cytotoxic. KB-V1 MDR cells viability, CellTiter-Glo, 72 h. AID 1347076, 2019; further: on the % scale 0 is the no-effect control and ±100 the full control effect; nearly all actives have a fitted effect of over 60% in size
#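 qHTS viability screen in drug-selected KB-V1 MDR cells: 72 h compound treatment at 37 degrees C, ATP luminescence end point.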
# HT1080 IDH1KD tx – qHTS for induction of synthetic lethality in tumor cells producing 2HG: qHTS for the HT-1080-IDH1KD cell line. HT-1080 IDH1 knockdown viability, ATP luminescence, 48 h. Potency, µM (titrated, usually from 46.1 µM), without a hit: at the top dose activity, negative = toxicity, most hits filed as cytotoxic. 2% of 360,000 active. AID 686971, 2013;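 further: 0% = DMSO wells and -100% = cell-free medium wells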
#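 Luminescent ATP read-out (CellTiter-Glo, 10 min at room temperature) after 48 h compound exposure at 37 °C gave viability of IDH1-knockdown HT-1080 cells. Activity was normalised to DMSO and cell-free wells, then fitted as concentration-response curves.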
# HT1080NT lethal – qHTS for induction of synthetic lethality in tumor cells producing 2HG: qHTS for the HT-1080-NT fibrosarcoma cell line | HT-1080-NT fibrosarcoma viability, CellTiter-Glo ATP luminescence, 48 h | Potency, µM (top dose mostly 46.1 µM), for inactives: at the top dose activity, negative = less viability, usual class: cytotoxic | 1.6% of 360,000 active;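 further: NT is the 2HG producing partner of a matched IDH1 knockdown line; 0% = DMSO-treated cells and -100% = media-only wells without cells; nearly all actives have a fitted effect of over 55% in size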
#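 Compounds were tested in concentration-response format on HT-1080-NT cells for 48 hours at 37 degrees C. Cell viability came from CellTiter-Glo luminescence; curves were classified by r2, response magnitude and activity.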
# KB-3-1 cytotox – qHTS assay for MDR1-selective chemotherapeutics: Primary screen using the parental adenocarcinoma cell KB-3-1 | KB-3-1 viability, CellTiter-Glo ATP luminescence, 72 h | Potency, µM (highest dose often 46.1 µM), actives largely listed as cytotoxic | 1.4% of 400,000 active; further: on the % scale 0 is the no-effect control and ±100 the full control effect; nearly all actives have a fitted effect of over 60% in size
#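 Multi-concentration cytotoxicity screen in KB-3-1 cells grown in DMEM lacking phenol red with 10% FBS. After 72 h at 37 °C with compound, ATP-dependent luminescence was recorded.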
# MCF10A rereplic – A quantitative high throughput screen for small molecules that induce DNA re-replication in MCF 10a normal breast cells | MCF 10A DNA re-replication, Hoechst nuclear intensity, 48 h | Potency, µM (titrated, usually from 46.1 µM), for the others: top-dose activity, positive = re-replication, usual class: activators | 2.9% of 350,000 active | AID 624296, 2012; further: % of control where 0% means no effect; nearly all actives have a fitted effect of over 50% in size
# SW480 rerep – A quantitative high throughput screen for small molecules that induce DNA re-replication in SW480 colon adenocarcinoma cells. AID 624297, 2012. Potency, µM (series often up to 46.1 µM), for the others: at the highest dose re-replication activation, hits mostly activators. 1.8% of 340,000 active. SW480 DNA re-replication, Hoechst DNA content imaging, 48 h; further: % of control where 0% means no effect; nearly all actives have a fitted effect of over 55% in size
#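 Cells (250 per well) received 23 nL compound or DMSO by pin tool and were kept 48 hr at 37 C, 5% CO2. Nuclei were then stained with Hoechst for 40 min and scanned for DNA content.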
# Numbers without * were called inactive; i = inactive; ? = inconclusive; / = not tested or not shown; [ ] = dose if it differs, or a comment. In the library only some 7.9% were active in any assay of this set; here they are far more common. The call rests on the fitted dose curve; in most records, active means well fitted curve in the direction sought with a large enough effect; inconclusive means small, poorly fitted or top-dose-only effect, or another doubt; inactive means no such curve, though single readings can be large; an effect the other way counts as inactive or inconclusive. Potency means the concentration at half of the fitted maximal effect.
SMILES,KB-V1 MDR tox,HT1080 IDH1KD tx,HT1080NT lethal,KB-3-1 cytotox,MCF10A rereplic,SW480 rerep
CCc1nnc(NC(=O)C2CCN(c3cnccn3)CC2)s1,i,0.0%,1.6%,i,1.7%,-24.3%
O=C(Cc1cccs1)Nc1nnc(CCc2ccccc2)s1,18.4µM*,3.1%,-1.6%,i,0.4%,-0.9%
Cc1nc(NC(=O)CSc2ccc(-c3nc4ccccc4[nH]3)cn2)sc1C,i,?,13µM*,i,18.4µM*,4.7%
O=C(Nc1ccc2nc3n(c(=O)c2c1)CCCCC3)C(=O)Nc1ccccc1F,i,/,/,i,/,/
O=C(Nc1ccccc1N1CCOCC1)c1ccccc1NS(=O)(=O)c1ccc(F)cc1,i,1.8%,-4.2%,i,1.4%,2.2%
Cc1ccc(Nc2nc(NCCO)c3ccccc3n2)cc1C,i,23.1µM*,23.1µM*,i,?,?
CCCCCn1cnc2sc(CC)cc2c1=O,14.6µM*,4.5%,11.9%,i,2.9%,0.0%
O=C(CCCn1c(=O)c2sccc2n(Cc2c(F)cccc2Cl)c1=O)NCc1ccccc1,i,/,/,i,/,/
COc1ccc(NC(=O)c2cc(C3CCCCN3C(=O)c3ccc(Cl)cc3)on2)c(C)c1 (stereo not given),i,-5.6%,-7.5%,i,/,/
Clc1ccccc1Cn1nnc2c(NCCN3CCOCC3)ncnc21,20.6µM*,6.5%,3.3%,i,20.6%,-3.4%
Cc1cc(C(=O)CCl)c(C)n1-c1ccon1,?,20.6µM*,-28.0%,?,?,11.6µM*
CN(C1=C(N2CCOCC2)C(=O)c2ccccc2C1=O)c1ccccc1,11.6µM*,-28.3%,-17.4%,i,9.7%,5.8%
CCCCC(c1nc2ccccc2[nH]1)n1c(=O)c(-c2ccccc2)nc2cc(C)c(C)cc21 (stereo not given),?,-3.1%,0.1%,i,/,/
CCSc1nc2n(n1)C(c1cccc(F)c1)C1=C(CCCC1=O)N2 (stereo not given),13µM*,9.7%,4.6%,i,-1.2%,-5.9%
c1ccc(-c2cn(-c3ccccc3)c3ncnc(N4CCCCC4)c23)cc1,i,?,?,i,16.4µM*,22.1%
Cc1ccc(C(C2C(=O)CC(C)(C)CC2=O)C2C(=O)CC(C)(C)CC2=O)s1,i,-1.4%,?,i,18.4µM*,0.5%
COc1ccc(N=C2NC(=O)/C(=C\c3ccco3)S2)cc1,i,-4.0%,-1.5%,i,?,8.2%
CCCNC(=O)N(C)C[C@@H]1Oc2cc(C#C[C@H](C)O)ccc2S(=O)(=O)N([C@H](C)CO)C[C@H]1C,i,7.2%,13.2%,i,/,/
CN(C)S(=O)(=O)c1cccc(NC(=O)CSc2nnnn2-c2ccccc2)c1,10.3µM*,-3.4%,?,i,5.8%,-37.1%
CC(C)=CCC/C(C)=C/C=C/C(C)=C/C=C/C(C)=C/C=C/C=C(C)/C=C/C=C(C)/C=C/C=C(\C)CCC=C(C)C,/,/,/,/,?,18.8µM*
FC(F)(F)c1cc(CCN2CCNC[C@H]2Cc2cccc3ccccc23)cc(C(F)(F)F)c1,i,?,-26.5%,i,16.4µM*,?
COc1ccc(/C=N/Nc2cc(C)nc3ccccc23)cc1,?,?,18.4µM*,14.6µM*,1.64µM*,4.11µM*
c1ccc(Cn2nnc3c(NCc4ccc5c(c4)OCO5)ncnc32)cc1,i,3.2%,0.0%,i,7.5%,-2.5%
CCN(CC(=O)Nc1ccc2c(c1)OCCO2)S(=O)(=O)c1cccs1,i,14.7%,5.4%,i,16.4µM*,-2.4%
Cc1nnn(-c2nonc2N)c1C(=O)N/N=C/c1ccccc1O,?,8.2µM*,6.51µM*,?,-4.4%,2.59µM*
SMILES,KB-V1 MDR tox,HT1080 IDH1KD tx,HT1080NT lethal,KB-3-1 cytotox,MCF10A rereplic,SW480 rerep
CN(C)CCNC(=O)c1cccc2nc3cccc(F)c3nc12,?,7.31µM*,?,4.11µM*,?,21.6%
CCc1ccc(NC(=O)CCc2c(C)nc3nc(-c4cc(OC)cc(OC)c4)nn3c2C)cc1,i,/,/,i,/,/
N#C/C(=C\Nc1ccc2c(c1)OCCO2)c1nc2ccccc2[nH]1,14.6µM*,-8.8%,0.0%,?,?,?
COc1ccc(-c2nc(S(=O)(=O)c3ccccc3)c(N3CCN(C)CC3)o2)cc1,?,-6.3%,-13.1%,i,/,/
Oc1c(Cl)cc(Cl)cc1C1=NNC(c2ccc(Cl)cc2)C1 (stereo not given),?,-20.2%,0.5%,i,16.4µM*,?
O=C(NC1(C(F)(F)F)NC(=O)N(CCc2ccccc2)C1=O)c1ccccc1Cl (stereo not given),i,/,/,i,/,/
Cc1ccc(C)c(CN2C(=O)c3ccccc3S(=O)c3ccc(C(=O)NCc4ccccc4Cl)cc32)c1 (stereo not given),i,/,/,i,/,/
C[C@]12c3[nH]c4cc(-c5ccco5)ccc4c3CCN1C(=O)[C@@H](CC(=O)NCCN1CCOCC1)C[C@@H]2C(=O)N1CCOCC1,?,4.5%,0.3%,i,3.7%,?
C=CCn1c(SCC(=O)c2cc(C)n(C(C)COC)c2C)nc2sc(C)c(C)c2c1=O (stereo not given),8.2µM*,?,-28.1%,i,18.4µM*,?
Cc1cccc(NC2=C(NC(=O)c3ccccc3)C(=O)c3ccccc3C2=O)c1,14.6µM*,?,?,i,?,18.4µM*
CCOC(CNC(=O)c1ccc(N2CCc3ccccc32)c([N+](=O)[O-])c1)OCC,2.59µM*,-0.5%,-1.1%,?,17.4%,-30.0%
COc1cc([N+](=O)[O-])cc(/C=N/NC(=O)c2cccnc2)c1O,i,-1.5%,-0.1%,?,6.51µM*,?
CC1CCc2c(sc(NC(=O)COC(=O)c3ccc(NC(=O)CC#N)cc3)c2C#N)C1 (stereo not given),i,8.4%,-8.9%,i,3.4%,-401.7%
Cc1ccccc1CN1C(=O)CSc2ccc(C(=O)N3CCOCC3)cc21,i,6.4%,8.4%,i,23.7%,-1.0%
CCCCCn1c(=N)c(S(=O)(=O)c2ccccc2)cc2c(=O)n3ccccc3nc21,?,/,/,i,/,/
Cc1ccccc1-c1cc(-c2ccccc2O)n[nH]1,18.4µM*,?,?,?,?,?
COc1ccc2c(c1)c1c(c(=O)n(Cc3ccccc3)c(=O)n1CC(=O)Nc1ccccc1F)n2C,i,/,/,?,/,/

# Screening results deposited in PubChem BioAssay by National Center for Advancing Translational Sciences (NCATS).
